± gives the standard deviation of the averaged measurements. Whole data set: some 25,000 sequences, median “ln(normalized median fluorescence intensity)” near 8.6, cut for the highest 2% near 10. The entries come from a sample that favours the highest values as a whole.
Tested on: PfAP2-EXP AP2 domain (GST-tagged)
Experiment: gcPBM binding intensity (ln(normalized median fluorescence intensity)); higher = stronger DNA binding
Procedure, shortened: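 After 1 h on an Agilent 4 × 180k array of primer-extended double-stranded 36-bp intergenic genomic probes and negative controls, bound GST-tagged P. falciparum DNA-binding domains were detected with Alexa488 anti-GST antibody and scanned at 488 nm. The domains had been expressed in E. coli, and binding took place in 1× PBS with 1% milk, 0.2 mg/ml BSA, 0.5% salmon testes DNA and 0.03% Triton X-100. Binding intensity is the highest Masliner-normalised natural-log median intensity across replicate spots of either probe orientation.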

Sequence	gcPBM binding intensity (ln)
TTATAATATAAAAATAAATAAATAAATAAATAAATA [CACACA_negctrl_site1587]	8.55 ± 0.11
ATATACATATATATATGTACTTATTTATTTATTTAT [XGTACX_site2532]	8.56 ± 0.26
AAAAAAAGGTAAAATTGTACATACGCACAAAAATAT [XGTACX_site2887]	8.73 ± 0.33
ATATAATAATTGTACACATGCACACACAAATATTAT [TGCATGCA_site204]	8.9 ± 0.29
AAACAAAATATGGTTCATGAGCAAAAGTTTATTTTG [XGTACX_negctrl_site531]	8.69 ± 0.47
GTTATTAAATAATTCACACACATATATAAATAAATA [CACACA_site7129]	8.31 ± 0.48
GGGAGGATATTACACAGTACCCAGAAAATCTACGGA [XGTACX_site2551]	8.8 ± 0.43
TTTTTTTTTAAAACATAATAAAAAATAAAACAACCT [GTGCAC_negctrl_site92]	8.77 ± 0.28
TTAATTAAGAAACACACACACATATATATATATATT [CACACA_site2290]	8.67 ± 0.42
TAGAAAAAAATAGATGCATGCAATGAATGAATAATA [TGCATGCA_site14]	10.3 ± 0.17
TATATTATGACCACCACACACCTATACACATAACAT [CACACA_site7199]	8.88 ± 0.43
CGCATAAAGACAAGAACACACATATAGATTGTAGTA [CACACA_site3693]	8.27 ± 0.49
TATTTAAGAATATGAAGTACATATATTATTTAAAAA [XGTACX_site7897]	8.15 ± 0.29
AAAAATTAGAAACACACACACATATATATATATATT [CACACA_site1042]	8.71 ± 0.22
ATTACATGCAATATATGTACGTAATATATATATATA [XGTACX_site2300]	9.91 ± 0.38
CTATTATAATATTTTACACACCATGTAAGATATATA [CACACA_site7492]	8.46 ± 0.35
AACATTATAAGACACACACACACATATATATATATA [CACACA_site8259]	10.1 ± 0.39
AAAAAAAAAATACATACACACACACCCACCCATATA [CACACA_site9187]	9.14 ± 0.54
TGTTATATGTTCAAATGTACAAATCATATACATGTT [XGTACX_site3192]	8.45 ± 0.38
TATTATATTCTGCTTACACACATATATATATATATA [CACACA_site3060]	10.3 ± 0.38
ATATATATATATATATGTACATATATTTATATTTAT [XGTACX_site6179]	9.99 ± 0.42
ATATATTTCTGTCAAGCACACATAATATTAATATAT [CACACA_site7993]	8.86 ± 0.45
ATATTATGAAGGGATATTTTCAAAAATATTAGGAGA [CACACA_negctrl_site942]	8.64 ± 0.41

Sequence	gcPBM binding intensity (ln)
TGGTATATAAAACACACACACATATGTATTTATATA [CACACA_site4665]	8.54 ± 0.38
AATACATACGGACACACACACACATATATATATATA [CACACA_site5884]	10.3 ± 0.17
CCATTCAAATTTCGCACACACATACAAAAAAAAAAA [CACACA_site3093]	8.59 ± 0.42
CGCTCTCTTTAATATTGTACATATATATTATATATA [XGTACX_site7017]	8.77 ± 0.35
AAAATTAATTATTACAAAAATGAAAAGACATATTTT [GTGCAC_negctrl_site735]	8.23 ± 0.38
TATTTTATAAATTAATGTACATAAATTATATCTACT [XGTACX_site3625]	8.35 ± 0.16
TATATATTATAAAAGAGTACAGAAAGAAAAAAAAAT [XGTACX_site8305]	9.12 ± 0.59
TATATTTTACTCTTCACACATATACTCAATTTATAT [CACACA_site5357]	8.94 ± 0.31
AGAATTATATACACAAGTACATAATGACATATATAT [XGTACX_site5617]	8.42 ± 0.35
CTGTATAAAACCAATGCATGTAAATATATTAATATA [TGCATGCA_site511]	9.1 ± 0.42
AAAAAAAAAAAAAATACACACACATATATATATATA [CACACA_site8698]	10.1 ± 0.26
TTTTTATAAAAATGAACACACACATATATATATATA [CACACA_site9160]	10.2 ± 0.4
TATATATATATATATACACACATATACATATTGTTT [CACACA_site3499]	10.2 ± 0.32
AATAAATAGATATATACACACATATATGTGTACATA [CACACA_site7476]	8.37 ± 0.29
AACCACATACATATAACACACATATACAATATATAT [CACACA_site8607]	8.55 ± 0.45
TAAATATGTATAAATTGTACAAAATATATGAATAGT [XGTACX_site5659]	8.94 ± 0.29
TATAAATATAAATACACACACACACGCCAAAGCGTA [CACACA_site6181]	8.49 ± 0.36
TTTATATGTATTAAGTGTACACATATAATGTATTTT [XGTACX_site16]	8.71 ± 0.014
GTATTTTTAAATGACACACACATATATATATATATA [CACACA_site1662]	10.2 ± 0.5
AAAAAAAAAAAATATATATATATATATATATATATA [CACACA_negctrl_site1606]	10.3 ± 0.21
TAAATTTGTGGGATTTCACACAGGTTTATTTACATT [CACACA_site5455]	8.13 ± 0.45
ATGCAAATGTGCATCACACACACTAATGGGTATGTA [CACACA_site2893]	8.39 ± 0.38

From the supplement of paper PMC11417369
